Rtt109 Vps75: inhibitors of C. albicans Rtt109/Vps75 HAT, primary screen, biochemical, ThioGlo CoA-SH fluorescence, plate reader. Histone acetyltransferase RTT109 (Candida albicans (strain SC5314 / ATCC MYA-2876)), …. purified Rtt109/Vps75, 4 h. inhibition, % at 34.9 µM. 330,000 tested, 0.16% active. AID 540336, 2011;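 active = inhibition of at least 50% in every replicate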
Target sequence (Q5AAJ8 whole entry, looked up): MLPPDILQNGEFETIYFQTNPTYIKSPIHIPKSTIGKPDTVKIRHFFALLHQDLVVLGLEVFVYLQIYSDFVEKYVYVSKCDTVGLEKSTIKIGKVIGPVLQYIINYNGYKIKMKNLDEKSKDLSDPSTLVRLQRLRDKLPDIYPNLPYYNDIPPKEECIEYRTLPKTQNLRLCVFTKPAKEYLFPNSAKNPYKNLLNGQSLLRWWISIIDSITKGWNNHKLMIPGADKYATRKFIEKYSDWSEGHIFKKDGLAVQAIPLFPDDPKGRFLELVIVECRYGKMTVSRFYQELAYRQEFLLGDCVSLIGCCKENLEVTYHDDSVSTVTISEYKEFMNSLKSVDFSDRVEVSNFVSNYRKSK
PDI inh: inhibitors of human PDI, primary screen, biochemical, turbidity, single point, plate reader; Protein disulfide-isomerase (Homo sapiens), P07237; PDI insulin aggregation turbidity, A650, 90 min; inhibition, % at 10 µM; 350,000 tested, 0.052% active; AID 588391, 2011;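 active = mean inhibition across replicates of 30% or more, whatever share of single replicates reach that level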
ERp5 block: inhibitors of ERp5-driven insulin aggregation, primary screen, biochemical, turbidity, absorbance 650 nm, single point | Protein disulfide-isomerase A6 (Homo sapiens), Q15084 | inhibition, % at 9.99 µM | 350,000 tested, 0.05% active | 90 min;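 active = mean replicate inhibition above about 25%, with every replicate also reaching it, limit read from the data, passing the limit was not always enough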
SIRT5 block: SIRT5 desuccinylase inhibitors, primary screen, biochemical, fluorescence imaging, single point, set 5; AID 652115, 2013; 330,000 tested, 1.1% active; inhibition, % at 15 µM; NAD-dependent protein deacylase sirtuin-5, mitochondrial (Homo sapiens), Q9NXA8; Purified SirT5, succinyl-peptide AMC, trypsin-coupled fluorescence; in the data active = inhibition above about 15%
Target sequence (Q9NXA8 whole entry, looked up): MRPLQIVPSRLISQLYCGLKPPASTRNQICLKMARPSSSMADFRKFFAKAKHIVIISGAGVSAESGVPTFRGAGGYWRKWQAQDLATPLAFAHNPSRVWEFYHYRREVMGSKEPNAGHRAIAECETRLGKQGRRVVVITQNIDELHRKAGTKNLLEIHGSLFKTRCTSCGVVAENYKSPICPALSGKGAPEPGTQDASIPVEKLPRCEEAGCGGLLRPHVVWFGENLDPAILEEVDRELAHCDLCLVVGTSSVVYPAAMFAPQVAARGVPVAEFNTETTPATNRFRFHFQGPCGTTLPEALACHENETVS
DENV2 CPE: inhibitors of DENV2 cytopathic effect, primary screen, cell-based, plate reader, single concentration; CPE inhibition, % at 9.99 µM; DENV2-infected cells, cytopathic effect rescue; AID 651640, 2012; 350,000 tested, 1.7% active; in the data active = CPE inhibition above about 20%, passing the limit was not always enough; tested in BHK-21 cells
Each line names hits and unclear results; the compound was inactive in the other large screens. A selection: hits, their analogues and other compounds. The true share with any hit is near 2.3%.

CO[C@H]1CN(C)C(=O)c2cc(NC(=O)CC(F)(F)F)ccc2OC[C@H](C)N(C(C)=O)C[C@@H]1C	SIRT5 block 16 (no result: Rtt109 Vps75, PDI inh)
Cc1noc(C)c1S(=O)(=O)Nc1ccc2c(c1)C(=O)N([C@H](C)CO)C[C@H](C)[C@H](CN(C)C(=O)CCCN(C)C)OCCCC[C@H](C)O2	none (no result: Rtt109 Vps75, PDI inh, ERp5 block, SIRT5 block)
COCC(=O)Nc1ccc2c(c1)OC[C@H](C)N(C(=O)CC1CC1)C[C@@H](C)[C@@H](OC)CN(C)C2=O	none (no result: Rtt109 Vps75, PDI inh)
COCC(=O)Nc1ccc2c(c1)OC[C@H](C)N(Cc1ccccc1OC)C[C@H](C)[C@@H](OC)CN(C)C2=O	DENV2 CPE 22 (no result: Rtt109 Vps75, PDI inh, ERp5 block)
O=C(c1cccc(F)c1)N1CC2(C1)[C@@H](c1ccccc1)[C@@H](CO)N2C(=O)C1CCCC1	DENV2 CPE 78 (no result: Rtt109 Vps75, PDI inh)
COCC(=O)Nc1ccc2c(c1)C(=O)N(C)C[C@H](OC)[C@@H](C)CN(Cc1cncnc1)[C@@H](C)CO2	none (no result: Rtt109 Vps75, PDI inh)
C[C@@H]1CN([C@@H](C)CO)C(=O)c2cc(-c3ccccc3F)cnc2O[C@@H]1CN(C)C	none (no result: Rtt109 Vps75, PDI inh)
C[C@H](CO)N1C[C@H](C)[C@@H](CN(C)S(=O)(=O)c2cn(C)cn2)Oc2ccc(NC(=O)C3CC3)cc2CC1=O	SIRT5 block 16.4 (no result: Rtt109 Vps75, PDI inh)
O=C(N[C@@H]1CC[C@H](CCNC(=O)C2CCOCC2)O[C@H]1CO)c1ccccn1	none (no result: Rtt109 Vps75, PDI inh)
CO[C@@H]1CN(C)C(=O)c2ccc(NC(=O)NC(C)C)cc2OC[C@H](C)N(C(=O)CC2CC2)C[C@H]1C	DENV2 CPE 32 (no result: Rtt109 Vps75, PDI inh)
O=C(NCCCN1CCCCC1)C1CCC(=O)N1CCc1ccccc1 (configuration not stated)	none (no result: ERp5 block, SIRT5 block, DENV2 CPE)
CO[C@@H]1CN(C)C(=O)c2ccc(NC(=O)c3cnccn3)cc2OC[C@@H](C)N(CCc2ccccc2)C[C@H]1C	none (no result: Rtt109 Vps75, PDI inh, DENV2 CPE)
O=C(Cc1ccccc1)c1ccc(O)cc1	SIRT5 block 18
CO[C@H]1CN(C)C(=O)c2cc(NC(=O)c3ccc(Oc4ccccc4)cc3)ccc2OC[C@@H](C)NC[C@@H]1C	none (no result: Rtt109 Vps75, PDI inh)
COc1cc(CN2CCCC(C(=O)c3ccc(C(C)(C)C)cc3)C2)cc(OC)c1O (configuration not stated)	DENV2 CPE 25.8
CN1CCN(C(=O)c2cc3c(c(-c4cccc(-c5cccc(F)c5)c4)n2)[C@@H](CCO)N(S(=O)C(C)(C)C)C3)CC1 (some centres not stated)	none (no result: Rtt109 Vps75, PDI inh)
O=C(C1CCCCC1)N1CC2(C1)[C@@H](c1ccccc1)[C@@H](CO)N2Cc1ccccc1F	DENV2 CPE 32 (no result: Rtt109 Vps75, PDI inh)
CC(C)c1ccc(S(=O)(=O)N2CCN(C(=O)n3ccnc3)CC2)cc1	DENV2 CPE 31
O=C(C[C@H]1C=C[C@H](NC(=O)CN2CCOCC2)[C@H](CO)O1)NCCc1ccccc1	SIRT5 block 17 (no result: Rtt109 Vps75, PDI inh)
C[C@H]1CN([C@@H](C)CO)S(=O)(=O)c2ccc(/C=C/c3ccccc3)cc2O[C@H]1CN(C)C(=O)NC1CCCC1	SIRT5 block 19, DENV2 CPE inconclusive (no result: Rtt109 Vps75, PDI inh)
CC1(C)OC(=O)N(c2ccccc2)C12C=Cc1cc(Br)ccc1O2 (configuration not stated)	Rtt109 Vps75 53 (no result: ERp5 block, SIRT5 block, DENV2 CPE)
Cc1ccc(S(=O)(=O)Nc2ccc3c(c2)C(=O)N([C@H](C)CO)C[C@H](C)[C@@H](CN(C)Cc2ccc(C(F)(F)F)cc2)OCCCC[C@@H](C)O3)cc1	none (no result: Rtt109 Vps75, PDI inh)
CC(=O)Nc1ccc(NC(=O)CSc2nnc(NC(=O)c3ccccc3F)s2)cc1	DENV2 CPE 30 (no result: Rtt109 Vps75)
Cc1cn(C2CC(O)C(O)C(CO)O2)c(=O)[nH]c1=O (configuration not stated)	none (no result: Rtt109 Vps75, PDI inh, SIRT5 block)
C[C@H](CO)N1C[C@H](C)[C@@H](CN(C)Cc2ccc(-c3ccccc3)cc2)Oc2ccc(NS(=O)(=O)c3ccc(F)cc3)cc2C1=O	none (no result: Rtt109 Vps75, PDI inh)
O=C(Cc1ccccc1)N1C[C@H]2[C@@H](c3ccccc31)[C@@H](CO)N2C(=O)C1CC1	DENV2 CPE 25 (no result: Rtt109 Vps75, PDI inh)
CCCNC(=O)Cn1sc2nc(C)cc(C)c2c1=O	Rtt109 Vps75 112.6
Cc1cc(Cl)ccc1NC(=S)N1CCN(C(=O)C2CCCO2)CC1 (configuration not stated)	none (no result: ERp5 block, SIRT5 block, DENV2 CPE)
C[C@H](CO)N1C[C@H](C)[C@@H](CN(C)C(=O)NC2CCCC2)Oc2ncc(-c3ccccc3)cc2C1=O	none (no result: Rtt109 Vps75, PDI inh)
CN1CCN(c2ccc3c(c2)OC[C@@H](Cc2ccccc2)NS3(=O)=O)CC1	none (no result: Rtt109 Vps75, PDI inh)
C[C@H]1CN([C@@H](C)CO)C(=O)c2cccc(NC(=O)c3ccc(-c4nccs4)cc3)c2O[C@H]1CN(C)Cc1ccc(C(F)(F)F)cc1	SIRT5 block 17 (no result: Rtt109 Vps75, PDI inh)
C[C@@H]1CCCCO[C@@H](CN(C)S(=O)(=O)c2cccs2)[C@@H](C)CN([C@@H](C)CO)C(=O)c2cc(NS(=O)(=O)c3cn(C)cn3)ccc2O1	none (no result: Rtt109 Vps75, PDI inh)
COc1ccc(S(=O)(=O)Nc2ccc3c(c2)C(=O)N([C@@H](C)CO)C[C@@H](C)[C@H](CN(C)C(=O)CCCN(C)C)OCCCC[C@@H](C)O3)cc1	DENV2 CPE 31 (no result: Rtt109 Vps75, PDI inh)
COc1cccc(C(=O)Nc2ccc3c(c2)OC[C@@H](C)N(C)C[C@H](C)[C@H](OC)CN(C)C3=O)c1	none (no result: Rtt109 Vps75, PDI inh)
Cc1csc(NC(=O)CCn2c(=O)oc3ccc(Cl)cc32)n1	none
Cc1ccc(S(=O)(=O)Nc2ccc3c(c2)CC(=O)N([C@@H](C)CO)C[C@H](C)[C@@H](CN(C)Cc2ccc(-c4ccccc4)cc2)O3)cc1	SIRT5 block 19 (no result: Rtt109 Vps75, PDI inh)
CCCNC(=O)N(C)C[C@H]1Oc2cc(C3=CCCCC3)ccc2S(=O)(=O)N([C@@H](C)CO)C[C@@H]1C	none (no result: Rtt109 Vps75, PDI inh)
COc1ccc(/C=C2/SC(=O)N(NS(=O)(=O)c3ccccc3)C2=S)cc1OC	Rtt109 Vps75 79
C[C@@H]1CN([C@H](C)CO)C(=O)Cc2cc(NC(=O)Nc3ccc(C(F)(F)F)cc3)ccc2O[C@@H]1CN(C)S(=O)(=O)c1cccs1	DENV2 CPE 27 (no result: Rtt109 Vps75, PDI inh)
COCCN(C(=S)Nc1cc(C)cc(C)c1)C(C)c1cccs1 (configuration not stated)	none
Cc1ccc(CC(=O)Nc2cccc(C(=O)Nc3c(C)n(C)n(-c4ccccc4)c3=O)c2)cc1C	DENV2 CPE 31 (no result: Rtt109 Vps75)
O=C(Nc1cccc(F)c1)NC1(C(=O)N2CCC(O)CC2)CCCCC1	none
Brc1ccc(-c2noc3c2-c2nc(-c4ccccc4)sc2CC3)cc1	DENV2 CPE 129 (no result: SIRT5 block)
CCn1c(C)cc(/C=C2/SC(=S)N(CC(=O)O)C2=O)c1C	SIRT5 block 15 (no result: DENV2 CPE)

Source: PubChem BioAssay
